{"source": "PubChem BioAssay (NCATS)", "note": "Records with an inconclusive call do not appear. Calls of active or inactive are those of the source. The call rests on the fitted dose curve; in most records, active means well fitted inhibition curve with a large enough effect; inconclusive means small, poorly fitted or top-dose-only effect; inactive means flat fitted curve, though single readings scatter. On the % scale 0 is the no-effect control and ±100 the full control effect; potency means the concentration at half of the fitted maximal effect.", "data": [{"target": "Phospholipid hydroperoxide glutathione peroxidase GPX4 (Homo sapiens) (UniProt P36969)", "sequence (P36969 whole entry, looked up)": "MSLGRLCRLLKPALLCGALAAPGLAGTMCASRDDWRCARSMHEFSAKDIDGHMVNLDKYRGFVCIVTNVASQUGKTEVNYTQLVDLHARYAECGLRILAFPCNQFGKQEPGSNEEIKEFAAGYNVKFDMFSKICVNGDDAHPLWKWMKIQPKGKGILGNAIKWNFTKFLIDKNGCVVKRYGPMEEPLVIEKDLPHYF", "test": "Primary qHTS Assay for Inhibitors of Recombinant Selenoprotein Glutathione Peroxidase 4 (GPX4) (AID 1845192); further: nearly all actives have a fitted effect of over 65% in size", "conditions": "recombinant GPX4, GR-coupled NADPH fluorescence, 15 min; series mostly up to 50 µM; activity change, negative = inhibition: at the top concentration", "summary_of_the_method": "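NADPH consumption, followed by fluorescence at 340/450 nm between 0 and 15 min, reports GPX4 activity via coupled glutathione reductase (100 nM). Enzyme 200 nM was pre-exposed to compound 30 min; 0.5 mM cumene hydroperoxide and 1 mM GSH served as substrates.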", "values": [{"compound": "CN(C)Cc1ccc(S(=O)(=O)n2ccc(/C=C/C(=O)NO)c2)cc1", "activity change, negative = inhibition": "-22.8% (inactive)"}, {"compound": "CO[C@@H]1[C@@H](O)[C@H](O)[C@@H](n2c3c(Cl)cccc3c3c4c(c5c6cccc(Cl)c6[nH]c5c32)C(=O)NC4=O)O[C@H]1CO", "activity change, negative = inhibition": "-19.7% (inactive)"}, {"compound": "CC(C)n1c(/C=C/[C@H](O)C[C@H](O)CC(=O)O)c(-c2ccc(F)cc2)c2ccccc21", "outcome": "inactive"}, {"compound": "CN(C)C(N)=NC(=N)N", "outcome": "inactive [setting not given]"}, {"compound": "C=CC(=O)N[C@H]1CCOC[C@H]1Nc1ncc2cc(-c3c(Cl)c(OC)cc(OC)c3Cl)ccc2n1", "activity change, negative = inhibition": "-25.2% (inactive)"}, {"compound": "O=C(Nc1cnccc1Cl)N1CCN(Cc2ccc3c(c2)OC(F)(F)O3)CC1", "activity change, negative = inhibition": "0.87% (inactive)"}, {"compound": "CN(C)CCOc1ccc(-c2nc(-c3ccc4c(c3)CC/C4=N\\O)c(-c3ccncc3)[nH]2)cc1", "activity change, negative = inhibition": "-18.3% (inactive)"}, {"compound": "COc1ccc(S(=O)(=O)NCc2ccc(C(=O)NCCc3ccc(Cl)cn3)cc2)cc1", "outcome": "inactive"}, {"compound": "CN1C[C@@H]2c3ccccc3Oc3ccc(Cl)cc3[C@H]2C1", "activity change, negative = inhibition": "-6.06% (inactive)"}, {"compound": "CCS(=O)(=O)Nc1ccc(Oc2ccc(F)cc2F)c(-c2cn(C)c(=O)c3[nH]ccc23)c1", "activity change, negative = inhibition": "-15.4% (inactive)"}, {"compound": "CC#CC(=O)N1CC[C@@H](n2c(=O)n(-c3ccc(Oc4ccccc4)cc3)c3c(N)ncnc32)C1", "activity change, negative = inhibition": "4.86% (inactive)"}, {"compound": "N#CCC1(n2cc(-c3ncnc4[nH]ccc34)cn2)CN(C2CCN(C(=O)c3ccnc(C(F)(F)F)c3F)CC2)C1", "Potency": "20.2 µM (active)"}, {"compound": "Cc1cc(O)c(-c2ccc([C@@H](C)CN)cc2)c2c1[nH]c(=O)c1sccc12", "activity change, negative = inhibition": "1.17% (inactive)"}, {"compound": "NC(=O)c1cnc2[nH]ccc2c1NC1C2CC3C[C@H]1CC(O)(C3)C2", "note": "(stereo partly specified)", "activity change, negative = inhibition": "-10.5% (inactive)"}, {"compound": "COc1cc(N2CCN(C)CC2)ccc1Nc1ncc2c(n1)N(C)c1ccccc1C(=O)N2C", "activity change, negative = inhibition": "-14.4% (inactive)"}, {"compound": "CN1CCN(c2ccc(Nc3ncc4cc(C#N)c(=O)n(C5CCCC5)c4n3)cc2)CC1", "outcome": "inactive"}, {"compound": "C=C1/C(=C\\C=C2/CCC[C@]3(C)[C@@H]([C@H](C)CCCC(C)(C)O)CC[C@@H]23)C[C@@H](O)C[C@@H]1O", "activity change, negative = inhibition": "-17.6% (inactive)"}, {"compound": "O=c1cc(N2CCOCC2)oc2c(-c3ccc4c(c3)OCCO4)csc12", "activity change, negative = inhibition": "-27.7% (inactive)"}, {"compound": "CC/C(=C(/c1ccc(O)cc1)c1ccc(OCCNC)cc1)c1ccccc1", "activity change, negative = inhibition": "-12.1% (inactive)"}, {"compound": "CCC(=C/[C@H](C)C/C=C/C(C)=C/[C@@H](C)C(=O)[C@@H](C)[C@H](O)[C@@H](C)C/C(C)=C/C(=O)O)/C=C/[C@@H]1OC(=O)C=C[C@@H]1C", "Potency": "10.1 µM (active)"}, {"compound": "O=C(CCc1ccc(O)cc1)c1c(O)cc(O)cc1O[C@@H]1O[C@H](CO)[C@@H](O)[C@H](O)[C@H]1O", "activity change, negative = inhibition": "-42.8% (inactive)"}]}]}
